IP6K1 inh: blocks human inositol hexakisphosphate kinase 1. activity change, % (series mostly up to about 58 µM). IP6K1 kinase, ADP-Glo luminescence, 2 h; stronger effect = lower value. Q92551. AID 1645851. actives 0.81% (n = 140,000); in the data active means activity change below about -25%; further: on the % scale 0 is the no-effect control and ±100 the full control effect
Target sequence (Q92551 whole entry, looked up): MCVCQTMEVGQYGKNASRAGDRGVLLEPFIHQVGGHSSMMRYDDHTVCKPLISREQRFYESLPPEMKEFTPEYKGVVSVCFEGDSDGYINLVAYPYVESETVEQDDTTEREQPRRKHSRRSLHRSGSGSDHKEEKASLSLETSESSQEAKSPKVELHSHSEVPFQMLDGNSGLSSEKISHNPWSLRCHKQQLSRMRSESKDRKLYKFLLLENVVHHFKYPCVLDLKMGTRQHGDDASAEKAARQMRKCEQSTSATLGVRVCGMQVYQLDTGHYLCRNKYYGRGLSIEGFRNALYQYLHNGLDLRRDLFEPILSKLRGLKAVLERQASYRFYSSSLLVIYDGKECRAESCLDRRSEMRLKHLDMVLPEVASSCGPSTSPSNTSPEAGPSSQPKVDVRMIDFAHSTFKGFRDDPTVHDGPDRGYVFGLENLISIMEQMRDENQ
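ADP-Glo luminescence measures ADP made by human IP6K1 during a 2 h RT reaction with ATP/IP6 (mix at 1.3 mM/130 uM); top library doses 57.5 and 19.1 uM final.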
SNCA viab count: cell viability loss counter-screen; HEK-293-SNCA-luc viability, GF-AFC fluorescence, 24 h; Potency, µM (top dose mostly 57.1 µM), without a hit: at the top dose activity change, negative = cytotoxicity, actives largely listed as cytotoxic; actives 0.12% (n = 150,000); AID 1671193;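 further: potency means the concentration at half of the fitted maximal effect; 0% = DMSO-treated cells and -100% = medium-only wells without cells; nearly all actives have a fitted effect of over 30% in size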
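Cytotoxicity counterscreen: after 24 h compound treatment of genome-edited SNCA-luciferase HEK-293 cells, live-cell protease substrate GF-AFC read by fluorescence after 30 min; activity scaled between DMSO (0%) and medium-only (-100%), curves Hill-fitted.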
SNCA expr inhib: SNCA gene expression inhibition | HEK-293 SNCA-luciferase knock-in, luminescence, 24 h | Potency, µM (doses to about 57.2 µM), inactives show at the highest dose activity change, negative = inhibition, most hits filed as inhibitors | actives 0.17% (n = 140,000);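 further: potency means the concentration at half of the fitted maximal effect; plate controls were DMSO cells for no effect and cell-free wells for full effect; nearly all actives have a fitted effect of over 45% in size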
KDM5B inh: KDM5B demethylase inhibition; KDM5B demethylase, FDH-coupled NADH fluorescence (FDH is formaldehyde dehydrogenase); Potency, µM (series often up to 57.7 µM), most hits filed as inhibitors; actives 2.6% (n = 220,000); Q9UGL1; further: potency means the concentration at half of the fitted maximal effect; 0% is about no effect; nearly all actives have a fitted effect of over 70% in size
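Measured: NADH fluorescence change, 30 min, RT. System: KDM5BΔAP 200 nM final, H3K4me3 peptide, α-KG, Fe(II), ascorbate, NAD⁺ plus FDH, pH 7.5 HEPES. Compounds: titrated, 10 min pre-incubation with enzyme.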
* hit, by the source's call; i = inactive; u = inconclusive; x = no result given; [ ] = dose if it differs, or a comment. Sampled rows, rich in hits. Any-hit rate of the full collection: about 3%. Unless noted, the call rests on the fitted dose curve; in most records, active means well fitted curve in the direction sought with a large enough effect; inconclusive means small, poorly fitted or top-dose-only effect, or another doubt; inactive means no such curve, though single readings can be large; an effect the other way counts as inactive or inconclusive.

SMILES	IP6K1 inh	SNCA viab count	SNCA expr inhib	KDM5B inh
C[S+](=O)([O-])c1cccc(-c2cnc3[nH]cc(CC(N)=O)c3c2)c1	-22	-5%[87.6 µM]	1%[87.6 µM]	i
Cc1cccc(-c2cccc(NC(=O)C3CCCN(C(=O)c4cccc(C)n4)C3)c2)c1 (stereo unspecified)	6	-18%	84%	i
Cn1cnc2cc(-c3ccc(F)cc3)cc(C(=O)NCCc3ccccn3)c21	-3	10%[87.6 µM]	-2%[87.6 µM]	28µM*
O=C(NC1CCC(O)CC1)c1ccc(-c2ncc3cnc(-c4ccccc4)cn23)cc1 (stereo unspecified)	0	-17%[87.6 µM]	u	u
COc1ccc(C(=O)Nc2ccc(-c3noc([C@@H]4CCCN4Cc4ccc(F)cc4)n3)cn2)cc1	3	-21%	-15%	u
Cc1ccc(C(=O)N2CCN(c3nnc4ccccn34)CC2)cc1C	12	-2%	45%	25µM*
O=C(NCC1Cn2cccc2C(=O)N1Cc1ccccc1)c1ccsc1 (stereo unspecified)	-4	8%	2%	i
O=C(c1cc(-c2ccccc2)n[nH]1)N1CCc2c(nc(-c3ccc(F)cc3)[nH]c2=O)C1	6	-9%	-3%	i
O=C(NCc1ccc(C(F)(F)F)cc1)C1CCCN(Cc2cccc(-c3cccs3)c2)C1 (stereo unspecified)	-1	u	u	x
O=C(Nc1ccc(F)cc1)C1CCCN(Cc2cccc(-c3cccs3)c2)C1 (stereo unspecified)	2	x	x	x
O=C(O)C1CN(c2nccc(N3CCC(O)CC3)n2)CCN1 (stereo unspecified)	3	-4%	u	u
COCCOc1ncccc1-c1noc([C@@H]2CCCN2Cc2ccc(CO)o2)n1	-12	-1%[87.6 µM]	-11%[87.6 µM]	u
COc1cc(N2C(=O)CSC23C(=O)N(C)c2ccccc23)cc(OC)c1OC (stereo unspecified)	6	-1%	2%	i
CCOC(=O)CCCOc1cccn2c(=O)c(-c3cc(C)n(-c4ccccc4)n3)c(C)nc12	-4	10%	-8%	25µM*
O=C(NCCc1ccc(Cl)cc1)c1nc(-c2cccc(F)c2)c2cnccn12	0	5%	-15%	28µM*
O=C(Cc1c[nH]c2ncc(-c3ccc(F)cc3)cc12)NCc1cccnc1	-18	-3%[87.6 µM]	0%[87.6 µM]	28µM*
CN1CCC2(C1)CN(Cc1ccccc1)c1ccc(C(=O)NC3CCCCC3)cc12 (stereo unspecified)	-2	-4%[87.6 µM]	16%[87.6 µM]	u
CC(C)CCNC(=O)c1cccnc1N1CC2CC(C1)[C@H]1CCCC(=O)N1C2 (stereo partly specified)	22	-4%	46%	u
COc1cccc(-c2nc(N3CCOCC3)cc3c2CN(C)C3=O)c1OC	10	u	0%[87.6 µM]	40µM*
O=C(c1nc(-c2ccc(Cl)cc2)c2cnccn12)N1CCOCC1	0	6%[87.6 µM]	3%[87.6 µM]	32µM*
c1cn(-c2ccc3cn[nH]c3c2)c(-c2cc3n(n2)CCCNC3)n1	-6	1%	-17%	i
C=CCNC(=O)N1CC[C@@H](CC(=O)O)[C@@H](CC2=NCCc3cc(OC)ccc32)C1	11	2%[87.6 µM]	6%[87.6 µM]	35µM*
CC(C)CN(CCCNC(=O)CN1C(=O)COc2ccc(S(=O)(=O)N3CCCCCC3)cc21)CC(C)C	10	9%	28µM*	i
CCc1noc(-c2cn(C3CCN(C(=O)c4cccc5[nH]ccc45)CC3)nn2)n1	44	5%	21%	32µM*
C#CCNC(=O)c1nc2sccn2c1-c1cccc(C(F)(F)F)c1	17	0%[87.6 µM]	-14%[87.6 µM]	x
SMILES	IP6K1 inh	SNCA viab count	SNCA expr inhib	KDM5B inh
Cc1noc(-c2ccc3c(c2)OCO3)c1C(=O)NCCCOC(C)C	13	-14%	-2%	u
COc1ccc(CNc2nccc(-c3c(C)nn(C)c3C)n2)cc1OC	13	-15%	-26%	u
CC(C)c1noc(-c2cccn3c(CNC(=O)c4cccnc4)nnc23)n1	19	8%	11%	u
CCn1cc(CN2CCC3(CC2)CN(C)CC3COC)cn1 (stereo unspecified)	17	-25%	6%	25µM*
O=C(CCn1ccn2nc3c(c2c1=O)CCCC3)NCc1ccc(F)c(Cl)c1	2	-15%	43%	i
O=C(Nc1ccc(Oc2ccccc2)cc1)O[C@@H]1CO[C@H]2[C@@H]1OC[C@@H]2NC(=S)Nc1cccc2ccccc12	1	-29%	u	32µM*
CN1CCc2c(sc3c2C(=O)NC(c2ccc(OC(=O)c4ccc(C(C)(C)C)cc4)cc2)N3)C1 (stereo unspecified)	-10	u	1µM*	u
NC(=O)c1cccc(-c2ccc3c(n2)CN(Cc2ccc(F)cc2)C(=O)CO3)c1	10	u	u	35µM*
COCC1N(Cc2ccc(Oc3ccccc3)cc2)C2CCC1(O)CC2 (stereo unspecified)	27	x	x	x
CCc1nc2c(c(-c3ccc(Cl)cc3)n1)CN(Cc1ccc(OC)cc1)CC2	-4	u	u	18µM*
COc1ccccc1C(=O)N1CCCN(c2nnc3cccc(C)n23)CC1	11	11%	-27%	25µM*
O=C(NC1CCCC1)c1ccc(-c2ccc(N3CCCCC3)nc2)cc1	2	1%	6%	11µM*
COc1ccc(CC2CCN(C(=O)c3c(C)noc3-c3ccc4c(c3)OCO4)CC2)cc1	-12	14%	-16%	20µM*
Oc1ccc(C=Cc2cc(O)cc(O)c2)cc1	x	-5%	12µM*	x
CN(c1ccccc1)c1cc(=O)c2ccnc(N3CCOCC3)c2o1	-21	-6%[87.6 µM]	20%[87.6 µM]	i
COc1ccc(Cc2nc3nccc(-c4cccnc4)n3n2)cc1	-11	10%	35%	i
O=C(NCCc1ccc(Cl)cc1)c1nc(-c2cccnc2)c2cnccn12	8	5%	u	25µM*
O=[S+]([O-])(c1cccs1)N1CCCN(c2ccc3nnc(C4CC4)n3n2)CC1	5	x	x	x
CCc1noc(-c2cccn3c(CNC(=O)C(C)c4ccccc4)nnc23)n1 (stereo unspecified)	6	4%	-17%	22µM*
CC(C)(C)c1nc(C(=O)NCCc2ccc(Cl)cc2)n2ccncc12	11	-17%	-10%	79µM*
C=CCNC(=O)c1cccnc1N1CC2CC(C1)[C@H]1CCCC(=O)N1C2 (stereo partly specified)	1	-2%	3%	25µM*
Cc1ccc(CCNc2ncncc2-c2nc(-c3ccccc3)no2)cc1	-9	30%	23%	32µM*
COc1cccc(-c2ccc3c(n2)CN(CC(=O)N2CCCC2)C(=O)CO3)c1	3	0%[87.6 µM]	16%[87.6 µM]	u

Bioassay records deposited in PubChem BioAssay by National Center for Advancing Translational Sciences (NCATS).
